The subject of one experiment is Tov112D. The experiment is described as follows: Primary qHTS to identify gynecologic anti-cancer compounds using libraries of approved drugs and bioactive compounds (AID 1345084). Also: nearly all actives have a fitted effect of over 55% in size. Conditions: Gynecologic cancer cell panel viability, ATPlite luminescence, 48 h; series mostly up to 57.5 µM. The essentials:
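In this quantitative HTS, cell killing is estimated from loss of ATP-dependent luciferase light. Cells see five compound concentrations over a 48 h exposure.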

The nature of experiment [1]: Drug repurposing screens with cells derived from glioblastoma tumor samples (AID 1345199). Also: nearly all actives have a fitted effect of over 40% in size. The conditions noted are these: GBM patient neurospheres viability, ATP luminescence, 48 h. In short, it runs like this: (§1)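 Primary testing used CD133+ neurospheres from four GBM patients, seven concentrations, 48 h exposure and ATP-based viability; confirmation added three slower-growing patient lines.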

For the next experiment, the system named is astro. Described as above. The conditions noted are these: viability, ATP luminescence, 48 h; series mostly up to 45.9 µM. The essentials: as §1
Setting [2] is: at 45.9 µM (top of the series), tumour line B.
Setting [3] is: at 45.9 µM (top of the series), tumour line D.
The mark [4] stands for this setting: at 46.1 µM (top of the series), tumour line C.
Setting [5] is: at 46 µM (top of the series), tumour line A.
Setting [6] is: at 20 µM (top of the series), tumour line C.
The mark [7] stands for this setting: at 21.2 µM (top of the series), tumour line B.
[8] abbreviates: at 21.2 µM (top of the series), tumour line D.
Setting [9] is: at 21.3 µM (top of the series), tumour line A.

Molecules are shown by their SMILES. Results filed as inconclusive are left out. A number with no mark means an inactive call. Active and inactive are the calls of the source. Calls follow the shape of the dose curve; as a rule, active = well fitted curve in the direction sought with a large enough effect; inconclusive = small, poorly fitted or top-dose-only effect, or another doubt; inactive = no such curve, though single readings can be large; an effect the other way counts as inactive or inconclusive.
% is scaled to controls: 0 for no effect and ±100 for the full control effect; potency is read from the fitted curve at half-maximal effect.

With `Cc1cc2c(OCC(CNC(C)(C)C)OC(=O)c3ccccc3)cccc2[nH]1` (centres undefined), in the experiment with Tov112D, the Potency entry is “inactive”. For the same molecule, the values for the activity, negative = cell killing in experiment [1] (setting [2]), in experiment [1] (setting [3]) and in experiment [1] (setting [4]) were -19.3%, -5.62% and -10.8%, respectively.

For the molecule `CCOC(=O)[C@H](CCc1ccccc1)N[C@@H](C)C(=O)N1[C@H](C(=O)O)C[C@@H]2CCC[C@@H]21`, the Potency result in the experiment on Tov112D was “inactive”. Further, the activity, negative = cell killing was -17.1% in experiment [1] (setting [2]), 6.01% in experiment [1] (setting [3]) and -13.2% in experiment [1] (setting [4]).

`CCCCCCCCCCCCCC[N+](C)(C)Cc1ccccc1`: the Potency in the experiment on Tov112D was 14.1 µM (active).

`CC(=O)OC[C@H]1O[C@@H](n2ncc(=O)[nH]c2=O)[C@H](OC(C)=O)[C@@H]1OC(C)=O`: in the experiment on Tov112D, the Potency result is “inactive”. Also, the activity, negative = cell killing in experiment [1] (setting [3]) is -20.8%; in experiment [1] (setting [5]) it was -30.4%.

With `CC(=O)Nc1ccc(S(=O)(=O)Nc2ccc([N+](=O)[O-])cc2)cc1`, the Potency entry in the experiment on Tov112D was “inactive”. Besides, the activity, negative = cell killing in experiment [1] (setting [2]) was -8.95%; in experiment [1] (setting [3]), -28.3%; in experiment [1] (setting [4]), 10.9%.

In the case of `CC[N+](C)(CC)CCOC(=O)C(O)(c1ccccc1)C1CCCCC1` (centres undefined), the Potency result with Tov112D is “inactive”. Also, the activity, negative = cell killing in experiment [1] (setting [2]) was 4.51%; in experiment [1] (setting [3]), -27.2%; in experiment [1] (setting [4]), -9.68%.

Consider `CC[C@H](c1ccc(O)cc1)[C@@H](CC)c1ccc(O)cc1`, for which the Potency entry in the experiment on Tov112D was “inactive”. In addition, the activity, negative = cell killing was -16.2% in experiment [1] (setting [6]), 5.51% in experiment [1] (setting [7]) and -30% in experiment [1] (setting [8]). Further, in experiment [1] (tumour line A), the Potency was 14.1 µM (active).

Regarding `COc1cc(C(=O)NCc2ccc(OCCN(C)C)cc2)cc(OC)c1OC`, the Potency entry in the experiment on Tov112D and in the experiment on astro was “inactive” in each case. Further, the activity, negative = cell killing was -15.6% in experiment [1] (setting [6]), -6.09% in experiment [1] (setting [7]), -9.89% in experiment [1] (setting [8]) and -23.1% in experiment [1] (setting [9]).

Turning to `O=S(c1cc(Cl)cc(Cl)c1O)c1cc(Cl)cc(Cl)c1O`, the Potency result in the experiment on Tov112D is “inactive”. In addition, the activity, negative = cell killing in experiment [1] (setting [2]) was -23.8%; in experiment [1] (setting [3]), -25%; in experiment [1] (setting [4]) it was -26.7%. Further, the Potency in experiment [1] (tumour line A) was 28.2 µM (active).

Take `CC(=O)Nc1ccc(OC(=O)c2ccccc2OC(C)=O)cc1`: the Potency entry with Tov112D and in the experiment on astro was “inactive” in each case. Besides, the activity, negative = cell killing in experiment [1] (setting [2]) is -12.4%; in experiment [1] (setting [3]), -13.4%; in experiment [1] (setting [5]), -15.3%; in experiment [1] (setting [4]), -16.9%.

Consider `CC(O)Cn1cnc2c1c(=O)n(C)c(=O)n2C` (centres undefined), for which the Potency entry with Tov112D and with astro was “inactive” throughout. The activity, negative = cell killing is 7.77% in experiment [1] (setting [6]), -9.45% in experiment [1] (setting [7]), -12.1% in experiment [1] (setting [8]) and -14.4% in experiment [1] (setting [9]).

On to `C#C[C@]1(O)CC[C@H]2[C@@H]3CCC4=CC(=O)CC[C@@H]4[C@H]3CC[C@@]21CC`, for which the Potency result in the experiment with Tov112D was “inactive”. Also, the activity, negative = cell killing in experiment [1] (setting [2]) was -8.91%; in experiment [1] (setting [3]), -3.36%; in experiment [1] (setting [4]) it was 6%.

With `CCO[C@@H]1O[C@H](C(COCc2ccccc2)OCc2ccccc2)[C@H](OCc2ccccc2)[C@H]1O` (some centres undefined), in the experiment on Tov112D, the Potency result is “inactive”. For the same molecule, the values for the activity, negative = cell killing in experiment [1] (setting [6]), in experiment [1] (setting [7]) and in experiment [1] (setting [8]) were -1.34%, -8.94% and -23.7%, respectively. For the same molecule, the Potency in experiment [1] (tumour line A) was 14.1 µM (active).

Regarding `CC(C)Cc1ccc(CC(=O)O)cc1`, the Potency entry in the experiment on Tov112D and in the experiment with astro was “inactive” throughout. Moreover, the activity, negative = cell killing in experiment [1] (setting [2]) is -12.1%; in experiment [1] (setting [3]), -2.06%; in experiment [1] (setting [5]) it was -12.4%; in experiment [1] (setting [4]), 9.2%.

`FC(F)(F)C(F)(F)C(F)(F)C(F)(F)C(F)(F)C(F)(F)C(F)(F)C(F)(F)Br`: the Potency entry in the experiment on Tov112D was “inactive”. For the same molecule, the activity, negative = cell killing is -8.68% in experiment [1] (setting [2]), -7.68% in experiment [1] (setting [3]), -17.2% in experiment [1] (setting [5]) and 5.77% in experiment [1] (setting [4]).

Regarding `O=C(O)Cc1csc(-c2ccc(Cl)cc2)n1`, the Potency result in the experiment on Tov112D is “inactive”. The activity, negative = cell killing is -6.84% in experiment [1] (setting [2]), 8.21% in experiment [1] (setting [3]), -20.7% in experiment [1] (setting [5]) and -23.2% in experiment [1] (setting [4]).

Regarding `O=C(CCCN1CC=C(n2c(=O)[nH]c3ccccc32)CC1)c1ccc(F)cc1`, the Potency entry with Tov112D is “inactive”. Moreover, the activity, negative = cell killing is -17.1% in experiment [1] (setting [2]), -15% in experiment [1] (setting [3]) and -24.6% in experiment [1] (setting [4]). The Potency in experiment [1] (tumour line A) was 10 µM (active).

In the case of `COc1ccc(CCN(C)CCCN2CCc3cc(OC)c(OC)cc3CC2=O)cc1OC`, the Potency entry in the experiment on Tov112D was “inactive”. For the same molecule, the activity, negative = cell killing in experiment [1] (setting [2]) is -2.1%; in experiment [1] (setting [3]) it was -12.6%; in experiment [1] (setting [4]), -18%. The Potency in experiment [1] (tumour line A) is 28.2 µM (active).

For `O=C(O)CCc1nc2ccccc2[nH]1`, the Potency entry with Tov112D and in the experiment with astro was “inactive” throughout. Moreover, the activity, negative = cell killing was -11.4% in experiment [1] (setting [2]), 5.36% in experiment [1] (setting [3]), -40.1% in experiment [1] (setting [5]) and -13.5% in experiment [1] (setting [4]).

Turning to `O=C(O)CCC(=O)Nc1ccc(S(=O)(=O)Nc2nccs2)cc1`, the Potency result in the experiment on Tov112D was “inactive”. For the same molecule, the activity, negative = cell killing in experiment [1] (setting [6]) was -5.75%; in experiment [1] (setting [7]), 2.8%; in experiment [1] (setting [8]), -10.2%; in experiment [1] (setting [9]), -13.6%.

As to `NS(=O)(=O)c1cc2c(cc1Cl)NC(CC1CCCC1)NS2(=O)=O` (centres undefined), in the experiment on Tov112D, the Potency result is “inactive”. The activity, negative = cell killing in experiment [1] (setting [6]) was -10.8%; in experiment [1] (setting [7]) it was -9.27%; in experiment [1] (setting [8]) it was -11%; in experiment [1] (setting [9]) it was -13.5%.

In the case of `CC(=O)N[C@@H](CCC(=O)O)C(=O)O`, the Potency result in the experiment on Tov112D is “inactive”. Besides, the activity, negative = cell killing in experiment [1] (setting [2]) is 2.35%; in experiment [1] (setting [3]) it was -7.45%; in experiment [1] (setting [5]), -9.15%; in experiment [1] (setting [4]) it was -3.96%.

For the molecule `O=C(O)CCNC(=O)c1ccccc1`, the Potency result in the experiment on Tov112D was “inactive”. The activity, negative = cell killing is -3.69% in experiment [1] (setting [2]), -10.8% in experiment [1] (setting [3]), -25.4% in experiment [1] (setting [5]) and -11.5% in experiment [1] (setting [4]).

For the origin of these results see PubChem BioAssay (NCATS).
